# Source: paper PMC4242493, “Sequence specificity incompletely defines the genome-wide occupancy of Myc”
# The full ranking holds about 33,000 sequences; the median of “normalized occupancy” is about 0.075, and the highest 2% start at about 0.095. This is one part of a sample in which the highest values are shown more often than they occur.
# Target: MaxL homodimer (Homo sapiens, UniProt P61244 1-160)
# Experiment: universal protein-binding microarray (PBM); PBS-based mixture, 10 nM His-tagged protein dimer, 2% milk, 200 ng/uL BSA, 50 ng/uL salmon testes DNA, 0.02% TX-100; detection with Alexa 488 anti-His antibody;; high values mean tight binding
# Conditions: protein: recombinant; tags: C-terminal His-tag (pET21a); chain copies: 2; dsDNA, one strand shown
# How it was run: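 His-tagged protein dimer at 10 nM was bound to Agilent 4 x 44 K 'all 10-mer' universal arrays and detected with 10 ng/μL fluorophore-conjugated anti-His antibody on a GenePix 4400A, giving an intensity per 8-mer. Binding occupancy normalises each intensity to the top-ranked one.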
# Chain of MaxL homodimer (P61244 whole entry): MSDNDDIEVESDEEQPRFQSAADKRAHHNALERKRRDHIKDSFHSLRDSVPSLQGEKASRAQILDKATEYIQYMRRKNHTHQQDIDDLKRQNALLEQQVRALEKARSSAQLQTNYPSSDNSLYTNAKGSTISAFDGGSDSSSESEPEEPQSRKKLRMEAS
row,Sequence,binding signal
1,AAGGTGCC,0.0753 normalized occupancy
2,CATGCGAG,0.0975 normalized occupancy
3,TACCTAGA,0.073 normalized occupancy
4,GCATATGA,0.0934 normalized occupancy
5,ACACATGC,0.137 normalized occupancy
6,ACAGCATC,0.0767 normalized occupancy
7,GACAGACC,0.0741 normalized occupancy
8,ATGCGCGA,0.0781 normalized occupancy
9,ACCACACA,0.085 normalized occupancy
10,CAAATCTA,0.0804 normalized occupancy
11,GTACGCTA,0.0796 normalized occupancy
12,ATGTGCAA,0.0875 normalized occupancy
13,CGCATGCG,0.133 normalized occupancy
14,CCACGAGC,0.0889 normalized occupancy
15,AACAATGC,0.0816 normalized occupancy
16,AGACACAT,0.0849 normalized occupancy
17,AACGCGGA,0.0818 normalized occupancy
18,ATTGAAGC,0.0724 normalized occupancy
19,CCGTCTAA,0.0757 normalized occupancy
20,CACACGCG,0.124 normalized occupancy
21,AAACGAGG,0.081 normalized occupancy
22,CCACCTGC,0.0984 normalized occupancy

row,Sequence,binding signal
1,AGGACAAG,0.0738 normalized occupancy
2,CTTATTAC,0.0796 normalized occupancy
3,CACGTTGC,0.131 normalized occupancy
4,CAGGTGTA,0.0957 normalized occupancy
5,ACATCCCG,0.0795 normalized occupancy
6,CACGCGGA,0.15 normalized occupancy
7,AGTGGGTG,0.0863 normalized occupancy
8,CGATTGCA,0.0745 normalized occupancy
9,GCGTGCCC,0.0965 normalized occupancy
10,ACAGGTGC,0.0832 normalized occupancy
11,GATCACGA,0.0786 normalized occupancy
12,GATGCGTA,0.0807 normalized occupancy
13,CTTATAGA,0.0769 normalized occupancy
14,ATGCTTTC,0.0842 normalized occupancy
15,CATGCCCG,0.0842 normalized occupancy
16,CATGGTAG,0.0879 normalized occupancy
17,ACCGTGTA,0.0779 normalized occupancy
18,AGATTGGA,0.0757 normalized occupancy
19,CACATTGC,0.0923 normalized occupancy
20,CAACGTAC,0.0758 normalized occupancy
21,ATGAGTAC,0.0839 normalized occupancy
22,ACGCCTGC,0.0743 normalized occupancy

row,Sequence,binding signal
1,AGACCCTC,0.0752 normalized occupancy
2,CGAAGGTA,0.0721 normalized occupancy
3,ACGTGAAG,0.1 normalized occupancy
4,ACAGGTGA,0.084 normalized occupancy
5,TAGTGGCA,0.0787 normalized occupancy
6,CGCACCAA,0.0722 normalized occupancy
7,AACGCCCG,0.0749 normalized occupancy
8,GCGTGTCA,0.0867 normalized occupancy
9,CAAGAGGG,0.0744 normalized occupancy
10,AGGTGACG,0.075 normalized occupancy
11,GGACATGA,0.0803 normalized occupancy
12,ACGTGAGC,0.107 normalized occupancy
13,ACTCGTCA,0.0793 normalized occupancy
14,CTATGTAC,0.0847 normalized occupancy
15,AGAACGAC,0.0774 normalized occupancy
16,AGCGTGCA,0.108 normalized occupancy
17,CATTCGCA,0.078 normalized occupancy
18,ATAGTGAA,0.0751 normalized occupancy
19,AGCTGCCA,0.0736 normalized occupancy
20,GGCGTTCA,0.0718 normalized occupancy
21,CTTGTGTA,0.0811 normalized occupancy
22,CTCGCCTC,0.0748 normalized occupancy

row,Sequence,binding signal
1,ATAGCGTG,0.104 normalized occupancy
2,ACACCTGT,0.0912 normalized occupancy
3,CAAATGTG,0.0879 normalized occupancy
4,AATGAGGC,0.0776 normalized occupancy
5,AATCACCT,0.0853 normalized occupancy
6,CACCTGAC,0.0973 normalized occupancy
7,CACATATG,0.095 normalized occupancy
8,ACACGAAT,0.0776 normalized occupancy
9,AACTAATT,0.0744 normalized occupancy
10,CCACGGAC,0.0742 normalized occupancy
11,CAAGCGTG,0.104 normalized occupancy
12,AATTTTCT,0.0797 normalized occupancy
13,AAGTGTTC,0.0784 normalized occupancy
14,AGTAACTC,0.0742 normalized occupancy
15,CCTCATGA,0.0951 normalized occupancy
16,ACTGTTCA,0.073 normalized occupancy
17,ATCATGGC,0.0863 normalized occupancy
18,ACGTGCGC,0.113 normalized occupancy
19,AGACGTTC,0.0744 normalized occupancy
20,TATGTGAA,0.0871 normalized occupancy
21,ACGGATGC,0.0722 normalized occupancy
